Compound activity as filed in PubChem BioAssay.
Shown are actives, neighbours in structure and some others; about 21% of the full set was active somewhere.
ELG1 DNA repair = blocks ELG1-dependent DNA repair in HEK293T cells; actives 2.3% (n = 330,000); HEK293T ELG1-luciferase reporter, luminescence, 16 h; DNA damage induced by 5-fluorouridine; Potency, µM (series often up to 46.1 µM), for the others: at the highest dose activity change, negative = inhibition, usual class: inhibitors; further: potency means the concentration at half of the fitted maximal effect; nearly all actives have a fitted effect of over 55% in size
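Reporter activity after DNA damage by 5-fluorouridine is monitored. Compound-treated cells incubate 16 hr at 37 °C, then ONE-Glo is added for 30 min before luminescence reading.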
TDP1 cell CPT = growth inhibition of DT40 Tdp1-/-;hTDP1 cells with camptothecin (screen for TDP1 inhibitors). actives 12% (n = 420,000). chicken DT40 Tdp1-/-;hTDP1 cells + 20 nM CPT, ATP luminescence, 48 h. AID 686979. Potency, µM (titrated, usually from 46.2 µM), inactives show at the highest dose activity change, negative = growth inhibition, actives largely listed as inhibitors; further: potency means the concentration at half of the fitted maximal effect; nearly all actives have a fitted effect of over 55% in size
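Chicken DT40 Tdp1-/- cells complemented with human TDP1, 400 cells/well, exposed to compounds plus 20 nM camptothecin for at least 48 h at 37 C; viability read as ATP content by CellTiter-Glo luminescence.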
DT40 TDP1 no CPT = qHTS for Inhibitors of human tyrosyl-DNA phosphodiesterase 1 (TDP1): qHTS in cells in absence of CPT; DT40 Tdp1-/- hTDP1 cells, no CPT, ATP luminescence, 48 h; Potency, µM (titrated, usually from 46.2 µM), for inactives: at the top dose activity change, negative = growth inhibition, usual class: inhibitors; actives 15% (n = 420,000); AID 686978, 2013; further: potency means the concentration at half of the fitted maximal effect; nearly all actives have a fitted effect of over 55% in size
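DT40 Tdp1-/-;hTDP1 cells, no CPT (DMSO vehicle only), 400 cells/well; compounds pin-transferred; ≥48 hr, 37 °C; CellTiter-Glo 30 min RT dark, luminescence read.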
IL1B secr inh = inhibitors of inflammasome signaling (IL-1 beta secretion). THP-1 LPS/ATP IL-1B secretion, AlphaLISA, 16 h; active compounds read low. activity change, % at 57.5 µM. actives 4.7% (n = 360,000); in the data active means activity change below about -50%; inconclusive means mostly about -30% to -49%
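Secreted IL-1B measured by AlphaLISA bead assay after 16 h compound exposure of THP-1 cells; compounds (final up to 57.5 uM) added 1 h before LPS (250 ng/mL) and ATP (1.25 mM) stimulation; lower signal means less secretion.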
RORgamma inh = inhibitors of mouse ROR gamma transcriptional activity. P51450. Drosophila S2 Gal4-RORgamma UAS-luciferase reporter, 20 h. Potency, µM (doses to about 53.6 µM), for inactives: at the top dose activity change, negative = inhibition, hits mostly inhibitors. actives 5.4% (n = 310,000); further: potency means the concentration at half of the fitted maximal effect; nearly all actives have a fitted effect of over 60% in size
Target sequence (P51450 whole entry, looked up, the tested form may be a part): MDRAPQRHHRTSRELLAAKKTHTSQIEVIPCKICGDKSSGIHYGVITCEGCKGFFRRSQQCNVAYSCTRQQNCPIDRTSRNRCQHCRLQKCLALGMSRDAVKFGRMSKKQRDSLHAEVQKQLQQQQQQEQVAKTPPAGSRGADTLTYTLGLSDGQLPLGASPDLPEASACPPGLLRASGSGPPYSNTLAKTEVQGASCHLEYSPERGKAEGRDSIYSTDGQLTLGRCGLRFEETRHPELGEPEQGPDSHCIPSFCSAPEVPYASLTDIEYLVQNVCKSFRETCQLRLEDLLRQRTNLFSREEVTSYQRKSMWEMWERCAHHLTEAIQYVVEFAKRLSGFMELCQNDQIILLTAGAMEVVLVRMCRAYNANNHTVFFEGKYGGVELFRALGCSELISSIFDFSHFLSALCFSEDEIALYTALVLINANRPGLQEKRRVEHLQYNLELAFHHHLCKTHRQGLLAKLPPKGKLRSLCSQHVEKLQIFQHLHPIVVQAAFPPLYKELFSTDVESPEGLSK
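Stable Schneider cell line, Gal4 DNA-binding domain fused to ROR gamma, UAS-luciferase. Cmpd 1 hr RT → CuSO4 700 uM final → 20 hr RT → luciferase reagent 10 min → luminescence.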
VP16 counter = Gal4-VP16 reporter inhibition counter-screen. Drosophila S2 Gal4-VP16 UAS-luciferase, luminescence, 20 h. Potency, µM (highest dose often 53.6 µM), for inactives: at the top dose activity, negative = inhibition, usual class: inhibitors. actives 3.5% (n = 310,000);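 further: Gal4-VP16 expression switched on by copper sulfate through the metallothionein promoter; potency means the concentration at half of the fitted maximal effect; nearly all actives have a fitted effect of over 50% in size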
Active calls of the source: *; i = inactive; u = inconclusive; x = no result shown; [ ] = dose if it differs, or a comment. Unless noted, the call rests on the fitted dose curve; in most records, active means well fitted curve in the direction sought with a large enough effect; inconclusive means small, poorly fitted or top-dose-only effect, or another doubt; inactive means no such curve, though single readings can be large; an effect the other way counts as inactive or inconclusive. On the % scale 0 is the no-effect control and ±100 the full control effect.

SMILES	ELG1 DNA repair	TDP1 cell CPT	DT40 TDP1 no CPT	IL1B secr inh	RORgamma inh	VP16 counter
CCN1C(=O)/C(=C\c2nc3ccccc3c(=O)n2-c2ccccc2)c2ccccc21	u	13µM*	8.2µM*	u	18.1%	-10.4%
O=C1OC(c2ccccc2)=C/C1=C/N1CCOCC1	u	u	16.4µM*	-3.2	-15.5%	1.1%
Cc1ccc(NC2=NCC(Cc3ccc(Br)cc3)S2)cc1 (centres undefined)	-4.2%	u	u	-96.2*	12.6µM*	u
O=C(Nc1cccc(S(=O)(=O)C(F)F)c1)c1ccc(Cl)c(S(=O)(=O)N2CCOCC2)c1	7.31µM*	16.4µM*	18.4µM*	-62.6*	10.8%	u
Cc1ccc([C@@H]2CC=C(C(=O)O)[C@H](c3ccc(Cl)cc3)N2S(=O)(=O)c2ccccc2C)cc1	2.7%	-16.1%	-10.1%	40.4	x	x
O=C(O)CSCC(=O)NC1CCSC1=O (centres undefined)	x	-11.5%	-4.8%	x	x	x
CSc1ccc(CN(C)C(=O)CN2C(=O)NC3(CCCC3)C2=O)cc1	2.6%	0.0%	-18.6%	9.7	x	x
CCCn1c(N)c(N(CCOC)C(=O)c2c(CC)noc2C)c(=O)[nH]c1=O	24.9%	7.1%	-9.8%	6.9	x	x
CCOC(=O)c1cc(-c2ccccc2)n(CCCC(=O)Nc2cc(C)ccc2OC)c1C	x	18.4µM*	23.1µM*	x	x	x
NC(=O)c1ccccc1NC(=O)CN1CCN(Cc2ccc(Cl)cc2Cl)CC1	10.3µM*	u	23.1µM*	i	u	-24.6%
Cc1ccccc1CN1C(=O)c2ccccc2S(=O)c2ccc(C(=O)NCc3ccc4c(c3)OCO4)cc21 (centres undefined)	x	6.4%	0.3%	x	x	x
CNC(=O)/C(C#N)=C/c1c(N2CCCCCC2)nc2ccccn2c1=O	-1.2%	-11.8%	-7.7%	-25.6	8.5%	-0.3%
CC(Oc1ccc(F)cc1)C(=O)Nc1cccc(-c2nn[nH]n2)c1 (centres undefined)	-6.0%	-22.1%	20.4%	-7.3	x	x
CS(=O)c1ccccc1O (centres undefined)	2.9%	22.0%	17.1%	25.8	11.2µM*	-4.3%
COc1ccc(-n2c(SCC(=O)Nc3nccs3)nnc2-c2ccoc2C)cc1	20.6µM*	-27.7%	-24.5%	27.8	-19.6%	10.5%
COc1ccc(NS(=O)(=O)c2cc(NS(=O)(=O)c3cc(C(=O)O)ccc3OC)ccc2C)cc1	x	-6.8%	2.9%	17.3	x	x
CCOC(=O)N1CCN(Cc2nc3ccc([N+](=O)[O-])cc3c(=O)n2-c2ccccc2F)CC1	u	u	23.1µM*	31.3	4.8%	-22.0%
CCCOC(=O)Nc1nc2ccccc2o1	u	u	u	17.6	14.1µM*	u
COc1ccccc1CCNC(=O)C(=O)NCCC1CCCCN1S(=O)(=O)c1ccccc1 (centres undefined)	u	u	16.4µM*	-14.7	x	x
O=[N+]([O-])c1ccc(-c2ccc(/C=N/Nc3nc(N4CCCC4)nc(N4CCCC4)n3)o2)cc1	2.6%	14.6µM*	4.61µM*	41.0	u	-9.9%
Cc1cc(C)nc(N=Nc2c(O)n(Cc3ccc(Cl)cc3)c3ccccc23)n1	23.1µM*	u	18.4µM*	6.3	5.62µM*	3.55µM*
COc1ccc(OC)c(N(CC(=O)Nc2ccccc2)S(=O)(=O)c2ccccc2)c1	-29.0%	u	u	-6.9	28.0%	-1.5%
COc1ccccc1NS(=O)(=O)c1ccc2oc(SCC(=O)N3CCNC3=O)nc2c1	u	3.66µM*	u	-5.0	x	x
CCCCCCc1cc2cc(C(=O)NC)c(=N)oc2cc1O	14.2%	u	20.6µM*	-2.3	9.6%	-1.8%
COc1ccc(OCC(=O)NC(=S)Nc2ccc(N3CCOCC3)c(Cl)c2)cc1	-2.4%	-21.2%	-14.9%	-0.1	-82.6%	-2.5%
SMILES	ELG1 DNA repair	TDP1 cell CPT	DT40 TDP1 no CPT	IL1B secr inh	RORgamma inh	VP16 counter
CC(=O)Nc1cccc(C(=O)NCc2ccc3c(c2)CCN3C(=O)c2ccc(F)cc2)c1	x	20.6µM*	16.4µM*	x	x	x
Cc1ccc(N(C(=O)CNC(=O)c2ccco2)C(C(=O)NC2CCCC2)c2ccncc2)c(C)c1 (centres undefined)	-0.4%	13.9%	3.7%	2.9	6.5%	0.1%
Cc1ccc(Cl)cc1N1CCN(CCCNC(=O)c2nnc(Cc3cccc(Cl)c3)o2)CC1	x	20.6µM*	10.3µM*	x	x	x
C[C@@H]1CCC(=O)N(CC[C@H](Sc2ccccc2)c2ccccc2)CC1	u	12.6µM*	12.6µM*	0.0	32.7%	19.8%
COc1cc(CCCN2C(=O)C(=O)NC[C@@H]2Cc2ccc(O)cc2)cc(OC)c1OC	9.4%	3.6%	0.3%	-6.9	-18.9%	1.6%
CC(C)CCNC(=S)Nc1ccccn1	-2.3%	u	23.1µM*	6.8	0.562µM*	3.98µM*
CCOC(=O)c1c(-c2ccc(OCC)cc2)csc1NC(=O)CCN1C(=O)c2ccccc2C1=O	11.6µM*	x	x	x	5.4%[10 µM]	-5.6%
CSCCNC(=O)c1ccc(OC2CCN(S(=O)(=O)N(C)C)CC2)cc1	u	-12.1%	1.6%	-10.9	16.6%[1.91 µM]	17.1%
CN(C)c1nc(-c2ccccc2)ncc1S(=O)(=O)c1ccccc1	-4.1%	0.1%	u	-5.8	7.0%	6.6%[10 µM]
S=C(Cc1ccccc1)NCCc1ccccc1	0.5%	-27.6%	-17.0%	30.3	x	x
COc1ccc(S(=O)(=O)N2CCC(C(=O)NC3CCCCC3C)CC2)cc1 (centres undefined)	-1.2%	-5.2%	u	-7.2	11.2%	-4.6%
O=C(CSc1nccn1-c1ccc(Cl)cc1)Nc1cccc2ccccc12	x	u	-13.6%	x	x	x
COc1ccc(C2/C=C\CN(S(=O)(=O)c3ccc(C)cc3)CC(=O)N2Cc2cccc(F)c2)cc1 (centres undefined)	20.6µM*	14.6µM*	u	27.2	16.6%	4.5%
Cc1c(C(=O)NCCc2ccccn2)cnn1-c1nccc(-c2cccs2)n1	x	-12.0%	-17.5%	x	x	x
CCOc1ccc(-n2c(C)cc(/C=N/NC(=O)C(N)=O)c2C)cc1	7.5%	5.4%	-18.5%	10.9	22.7%	-9.1%
